Pol beta inh = DNA polymerase beta (human) inhibition. 340,000 tested, 1.3% active. P06746. Potency, µM (highest dose often 114 µM), for the others: top-dose activity change, negative = inhibition, most hits filed as inhibitors. Pol beta primer extension/strand displacement, fluorescence kinetic; note: % is set by controls: 0 for no effect and ±100 for the full control effect
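Human Pol beta at 10 nM; strand-displacement substrate 50 nM final. Compound exposure 15 min at room temperature before start, reaction 10 min at room temperature.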
Pol kappa inh = DNA polymerase kappa (human) inhibition; Potency, µM (series often up to 107 µM), inactives show at the highest dose activity, negative = inhibition, most hits filed as inhibitors; purified Pol kappa, fluorescent DNA synthesis assay, 10 min; 400,000 tested, 0.53% active; Q9UBT6; note: % is set by controls: 0 for no effect and ±100 for the full control effect
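50 nM final substrate added after 15 min RT preincubation of 10 nM Pol kappa with compound; fluorescence read at 0 and 10 min.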
TDP1 block = inhibitors of human tyrosyl-DNA phosphodiesterase TDP1; Potency, µM (series often up to 130 µM), for the others: top-dose activity change, negative = inhibition, most hits filed as inhibitors; Q9NUW8; 350,000 tested, 0.28% active; recombinant TDP1, AlphaScreen DNA substrate cleavage; note: % is set by controls: 0 for no effect and ±100 for the full control effect; nearly all actives have a fitted effect of over 40% in size
Target sequence (Q9NUW8 whole entry, looked up): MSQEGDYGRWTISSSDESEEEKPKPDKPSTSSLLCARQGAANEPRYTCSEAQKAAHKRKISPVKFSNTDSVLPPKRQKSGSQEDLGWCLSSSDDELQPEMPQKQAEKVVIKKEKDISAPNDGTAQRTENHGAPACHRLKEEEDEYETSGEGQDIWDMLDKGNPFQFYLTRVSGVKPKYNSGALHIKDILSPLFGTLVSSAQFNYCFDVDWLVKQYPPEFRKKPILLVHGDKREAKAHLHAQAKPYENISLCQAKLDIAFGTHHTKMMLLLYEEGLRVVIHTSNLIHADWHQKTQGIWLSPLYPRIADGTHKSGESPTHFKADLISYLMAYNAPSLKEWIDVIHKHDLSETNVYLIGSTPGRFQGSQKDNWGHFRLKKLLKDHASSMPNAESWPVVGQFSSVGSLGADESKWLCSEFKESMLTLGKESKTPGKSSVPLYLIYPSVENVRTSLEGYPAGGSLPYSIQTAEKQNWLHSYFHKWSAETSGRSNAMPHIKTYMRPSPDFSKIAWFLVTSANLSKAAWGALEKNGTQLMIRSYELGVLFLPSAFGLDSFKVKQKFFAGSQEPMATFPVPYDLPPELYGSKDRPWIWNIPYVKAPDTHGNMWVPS
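Signal: AlphaScreen proximity between streptavidin donor and anti-FITC acceptor beads on intact substrate. Reaction: Tdp1 1 nM, substrate 15 nM final, 5 min RT after 15 min compound preincubation.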
POLI inh = blocks human DNA polymerase iota activity. Potency, µM (highest dose often 115 µM), without a hit: at the top dose activity, negative = inhibition, actives largely listed as inhibitors. 390,000 tested, 1% active. Pol iota fluorescent replication assay, 10 min. Q9UNA4
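Pol iota at 10 nM preincubated 15 min with compounds at room temperature; reaction started with fluorescent substrate, 50 nM final. Fluorescence read kinetically at 0 and 10 min; buffer-only wells as negative control.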
FEN1 inh = inhibitors of human flap endonuclease 1 | P39748 | Potency, µM (titrated, usually from 114 µM), for inactives: top-dose activity change, negative = inhibition, most hits filed as inhibitors | Recombinant FEN1 flap cleavage, fluorescence, 15 min | AID 588795 | 390,000 tested, 0.35% active; note: % is set by controls: 0 for no effect and ±100 for the full control effect; nearly all actives have a fitted effect of over 65% in size
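Read-out was taken twice, immediately and after 15 min, following addition of 50 nM substrate to 10 nM FEN1 that had sat with test compound for 15 min at room temperature. Curves came from a four-parameter Hill model.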
Pol eta inh = blocks human DNA polymerase eta activity. Q9Y253. recombinant Pol eta, fluorescent DNA replication assay. Potency, µM (top dose mostly 114 µM), for inactives: top-dose activity change, negative = inhibition, hits mostly inhibitors. 390,000 tested, 1.2% active. AID 588591; note: % is set by controls: 0 for no effect and ±100 for the full control effect
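Pol eta (10 nM) was preincubated with compounds for 15 min at room temperature, after which fluorescent replication substrate (50 nM final) was added to start the reaction. Fluorescence was read kinetically at 0 and 10 min.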
* marks the source's active call; other numbers are inactive results; ? = inconclusive; . = no result given; ! = not active in a repeat; [ ] = remark or other dose. Hits are enriched below; roughly 2.4% of the tested compounds scored in any of these assays. Calls come from the whole dose curve; as a rule, active = well fitted curve in the direction sought with a large enough effect; inconclusive = small, poorly fitted or top-dose-only effect, or another doubt; inactive = no such curve, though single readings can be large; an effect the other way counts as inactive or inconclusive. Potency is the fitted concentration of half-maximal effect.

SMILES	Pol beta inh	Pol kappa inh	TDP1 block	POLI inh	FEN1 inh	Pol eta inh
CCOC(=O)N1CCc2c(sc3c2c(=O)n(Cc2ccccc2)c(=O)n3CC(=O)Nc2ccc(C)cc2C)C1	2%	3%	9%	18%	-4%	-16%
Cc1cc(C(=O)CSc2nnc(-c3ccncc3)n2-c2ccccc2)c(C)n1C	45µM*	-24%	-15%	18µM*	1%	?
Nc1cccc2nsnc12	2%	-16%	.	?	-17%	3%
Cc1cc(NS(=O)(=O)c2ccc3c(c2)CCC(=O)N3)ccc1F	.	.	1%	.	.	.
Cc1cccc([S+](=O)([O-])NC2CCN(C#N)CC2)c1	.	.	0%	.	.	.
COc1ccc2c(c1)C1OCCC1C(c1ccco1)N2 (configuration not stated)	.	-19%	.	79µM*	1%	-4%
CCCN(C)CCCOc1cc2nc(N3CCCN(C)CC3)nc(NC3CCN(C)CC3)c2cc1OC	.	-3%	.	?	28µM*	.
Nc1c(N=Nc2ccc(-c3ccc(N=Nc4cc(S(=O)(=O)O)c5ccccc5c4N)cc3)cc2)cc(S(=O)(=O)O)c2ccccc12	.	1.1µM*	20%	.	.	.
Cc1cccc(OCC(=O)N=Nc2c(O)[nH]c3ccc([N+](=O)[O-])cc23)c1	0%	1%	1%	12%	3%	?
Cc1cc2nc(/C(C#N)=C\c3ccc(-c4ccccc4C(=O)O)o3)[nH]c2cc1C	?	?	.	?	?	25µM*
CCOCCCNc1nc2c(C)cccn2c(=O)c1/C=C1\SC(=S)N(CC(C)C)C1=O	-10%	-19%	2%	19%	-3%	-6%
COc1cc2c(NC3CCN(C)CC3)nc(N3CCCN(C)CC3)nc2cc1OCCCCN(C)C	.	0%	.	?	28µM*	.
Cn1c(CCNC(=O)C(C)(C)C)nc2ccccc21	43%	-5%	0%	12%	5%	25µM*
COc1ccccc1OCC(=O)Nc1cc(NC(=O)COc2ccccc2OC)cc(C(=O)O)c1	-3%	-11%	1%	197%	1%	-7%
O=C1c2c(O)cc(O)cc2O[C@H](c2ccc(O)c(O)c2)C1O (some centres not stated)	.	1.3µM*	4%	.	.	.
Cc1ccc(Cl)cc1N1CCN(C(=O)c2ccc3c(c2)N(Cc2ccccc2F)C(=O)c2ccccc2S3=O)CC1 (configuration not stated)	9%	-1%	1%	36%	-3%	-19%
CCOC(=O)Cc1nnc(NC(=O)CSc2nnc3c4ccccc4n(C)c3n2)s1	45µM*	?	2%	5µM*	?	-6%
CCOc1cc(/C=N/Nc2nnc(C)n2N)ccc1O	-24%	-18%	.	8.9µM*	-21%	-5%
CCc1ccccc1NC(=O)CSc1nc(-c2ccccc2OC)nc2c1Cc1c(CO)cnc(C)c1O2	?	-10%	0%	4%	1%	5%
Nc1ccc[n+](CC(=O)c2ccc(F)cc2)c1	.	-2%	.	48%	8%	.
O=C(COC(=O)CCC1CCCC1)Nc1ccccc1Br	.	10%	79µM*	4%	7%	-20%
O=C(Nc1ccncc1)c1ccccc1F	14%	-9%	-1%	-2%	1%	3%
CCn1c(SCC(=O)N/N=C/C(C)=C\c2ccco2)nnc1-c1ccccc1	28µM*	?	.	45µM*	7%	?
Oc1ccc(/C=C/c2cc(O)cc(O)c2)cc1	?	14µM*!	5%	?	-16%	-3%[57.1 µM]
C=C[C@@H]1c2cc(C)ccc2N(S(=O)(=O)c2ccc(C)cc2)[C@H](c2ccc(C(=O)OC)cc2)C1(C#N)C#N	.	-4%	.	12%	13%	.
SMILES	Pol beta inh	Pol kappa inh	TDP1 block	POLI inh	FEN1 inh	Pol eta inh
O=C(CSc1nnc(-c2ccncc2)n1-c1ccccc1)Nc1ccc(Br)cc1	10%	-12%[60.1 µM]	0%	-12%	-3%	-13%
O=C(O)C[C@@H]1C(=O)O[C@@H]2C(COC(=O)c3cc(O)c(O)c(O)c3)O[C@@H](OC(=O)c3cc(O)c(O)c(O)c3)[C@@H](OC(=O)c3cc(O)c(O)c4c3[C@H]1[C@H](O)C(=O)O4)[C@H]2OC(=O)c1cc(O)c(O)c(O)c1 (some centres not stated)	0.18µM*	.	.	.	.	.
COc1cc(/C=N/N=C(N)N)ccc1OCc1ccc(Cl)cc1	?	-11%	5%	22%	-7%	-23%
O=C1CCN(Cc2ccccc2)CCN1CCSc1ccccc1	-1%	?	.	79µM*!	17%	-5%
CCOC(=O)c1c(N2C(=O)Nc3cc(Cl)c(Cl)cc3N2O)sc2c1CCCCC2	50µM*	-26%	3%	-10%	?	?
COc1cc(OC)cc(C(=O)OCC(=O)NCc2ccco2)c1	.	-38%	-8%	45µM*	12%	?
Cc1cc(N2CCOCC2)c2c(N)cc(C)c(C)c2n1	0%	-2%	1%	7%	-9%	-3%
COCCNC(=O)C1CCC(CNS(=O)(=O)c2ccc3c(c2)CC(C)N3C(C)=O)CC1 (configuration not stated)	-2%	-13%	0%	11%	16%	-21%
CC1Cc2ccccc2N1C(=O)COC(=O)c1ccc(O)cc1 (configuration not stated)	5%	15%	8%	11%	-5%	-8%
OC[C@@H]1O[C@H](O)[C@H](O)[C@@H](O)[C@@H]1O	.	-3%[60.1 µM]	13%	.	.	.
C=CC1=C(C)C2=Cc3c(C=C)c(C)c4[n]3[Sn+2][n]3c(c(C)c(CCC(=O)O)c3=CC3=NC(=C4)C(C)=C3CCC(=O)O)=CC1=N2	.	13µM*	?	.	.	.
CCC1(OC(=O)CN(C)C)C(=O)OCc2c1cc1n(c2=O)Cc2cc3c(N)cccc3nc2-1 (configuration not stated)	.	?	.	8.9µM*	?	7.9µM*
COc1ccc(-c2nnc3ccc(SCC(=O)NCc4ccco4)nn23)cc1	-24%	-9%	79µM*	1%	-12%	-17%
C[n+]1cccc(C2C(C#N)=C(N)Oc3c2ccc2ccccc32)c1 (configuration not stated)	7%	-23%	.	109%	-24%	-14%
O=C(Nc1nc(-c2ccccn2)cs1)C1CC(=O)N(c2ccc3c(c2)OCCO3)C1 (configuration not stated)	13µM*	?	3%	20µM*	7%	?
COc1cc(C(=S)N2CCCC2)ccc1O	11%	?	5%	44%	0%	-16%
Cc1c(Cl)c(=O)oc2cc(OCC(=O)N3CCCC(C)C3)ccc12 (configuration not stated)	.	4%	0%	8%	10%	-10%
Cc1c(-c2ccc(Cl)cc2)oc(=O)c2c(N)n(-c3ccccc3)nc12	13µM*	-13%	50µM*	-4%	-9%	?

Screening results (PubChem BioAssay)
